Screening results (PubChem BioAssay)
GDH-TPI counter-1: counter-screen for M. tuberculosis FBA inhibitors: GDH-TPI coupled enzymes; 360,000 compounds, 1.2% hits; inhibition, % at 4.8 µM; GDH-TPI coupled enzyme counterscreen, NADH absorbance
FBA Mtb inh: inhibitors of M. tuberculosis fructose-bisphosphate aldolase; P9WQA3; purified M. tuberculosis FBA, fluorescence read-out; inhibition, % at 1 µM; 360,000 compounds, 2.3% hits; in the data active = inhibition above about 27%
Target sequence (P9WQA3 whole entry, looked up): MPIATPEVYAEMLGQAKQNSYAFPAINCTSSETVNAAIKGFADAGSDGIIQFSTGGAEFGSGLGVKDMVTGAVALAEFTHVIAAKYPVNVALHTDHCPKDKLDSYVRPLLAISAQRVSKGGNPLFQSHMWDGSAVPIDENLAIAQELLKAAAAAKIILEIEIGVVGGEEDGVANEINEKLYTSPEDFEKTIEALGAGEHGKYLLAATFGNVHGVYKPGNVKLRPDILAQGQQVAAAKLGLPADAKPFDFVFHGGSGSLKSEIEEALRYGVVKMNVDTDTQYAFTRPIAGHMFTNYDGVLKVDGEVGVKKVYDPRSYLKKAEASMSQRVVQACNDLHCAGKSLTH
MazEF act: MazEF (E. coli) toxin RNase activation | 350,000 compounds, 0.32% hits | P0AE70 | FAM/BHQ RNA-DNA oligo cleavage fluorescence, 5 h | activation, % at 20 µM; in the data active = activation above about 50%
Target sequence (P0AE70 whole entry, looked up): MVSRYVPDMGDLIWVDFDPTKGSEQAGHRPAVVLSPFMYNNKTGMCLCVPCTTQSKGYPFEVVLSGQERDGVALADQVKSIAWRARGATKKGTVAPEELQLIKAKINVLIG
CCHF vOTU inh-1: blocks the CCHF virus ovarian tumor domain protease | 370,000 compounds, 0.55% hits | AID 651958 | inhibition, % at 11.5 µM | CCHFV vOTU protease, Pep-AMC fluorescence
Mtb bLac sens: beta-lactam sensitization of Mtb H37Rv | M. tuberculosis H37Rv growth with meropenem, percent inhibition | inhibition, % at 25 µM | 330,000 compounds, 0.27% hits | AID 434955; call rule not given here;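 note: growth measured after seven days incubation then overnight dye step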
Mtb FBA inh conf: confirmation of M. tuberculosis fructose-bisphosphate aldolase inhibitors. shares compounds with FBA Mtb inh. purified M. tuberculosis FBA, fluorescence read-out. inhibition, % at 1 µM. 5,600 compounds, 78% hits. AID 651616; in the data active = inhibition above about 27%
GDH-TPI counter-2: GDH-TPI inhibition counter-screen for FBA inhibitors; shares compounds with FBA Mtb inh; GDH-TPI coupled enzyme counterscreen, fluorescence; inhibition, % at 1 µM; 5,600 compounds, 81% hits; AID 652141; in the data active = inhibition above about 10%
CCHF vOTU inh-2: confirmation of CCHF virus vOTU protease inhibitors; shares compounds with CCHF vOTU inh-1; Recombinant CCHFV vOTU, Pep-AMC fluorescence; inhibition, % at 11.5 µM; 1,900 compounds, 17% hits; AID 686976
Large screens that a line does not name were inactive (follow-up assays come after a bar, where shown). Compounds with a hit are over-represented: about 4% of the library has one in this group of screens. Cut-off read from the data, not from the text of the source, unless noted: active = inhibition above about 30%; inactive = the rest.

CC(/C=C1\SC(=S)N(c2ccc(C(=O)O)cc2)C1=O)=C\c1ccccc1	CCHF vOTU inh-1 30.0 | CCHF vOTU inh-2 inactive
COc1ccc([C@H]2OC(=O)C[C@H]2C(=O)N2CCCCC2)cc1OC	none (no result: GDH-TPI counter-1, FBA Mtb inh, MazEF act, Mtb bLac sens)
O=C(C=Cc1ccccc1)c1ccc([N+](=O)[O-])cc1	none (no result: Mtb bLac sens)
O=C(NCc1ccco1)C1CCCN(S(=O)(=O)c2cccs2)C1 (stereo not given)	none (no result: GDH-TPI counter-1, FBA Mtb inh, MazEF act, Mtb bLac sens)
COc1ccc(-c2nnc(SCc3c(F)cccc3F)n2N)cc1	none (no result: GDH-TPI counter-1, FBA Mtb inh, MazEF act, Mtb bLac sens)
CCCCC[C@H](C)N1C[C@H](COCc2ccccc2)Oc2cc(N3CC[C@@H](N(C)C)C3)ccc2S1(=O)=O	CCHF vOTU inh-1 36.7 (no result: GDH-TPI counter-1, FBA Mtb inh, MazEF act, Mtb bLac sens) | CCHF vOTU inh-2 inactive
O=C(Nc1cccc(C(F)(F)F)c1)c1cc2c(s1)-c1ccccc1OC2	none
CCOC(=O)N1CCN(C(=O)c2cc(C)c3c(C)nn(-c4ccccc4)c3n2)CC1	FBA Mtb inh 66 | Mtb FBA inh conf inactive | GDH-TPI counter-2 inactive
Nn1cnnc1N/N=C/c1cccc(Cl)c1Cl	CCHF vOTU inh-1 60.8 | CCHF vOTU inh-2 inactive
CCn1c(=O)c(C(=O)NCc2ccccc2Cl)c(O)c2ccccc21	none
CCCCCCn1c(=O)n2n(c1=O)C[C@]1(OC(=O)NCC3CCCCC3)CN(S(=O)(=O)c3ccc(C)cc3)C[C@]1(O)C2	CCHF vOTU inh-1 32 (no result: Mtb bLac sens) | CCHF vOTU inh-2 inactive
CC(C)(C)c1ccc(-c2cn(C[C@H](Cc3ccccc3)n3c(=O)c4ccccc4n3Cc3ccco3)nn2)cc1	none (no result: GDH-TPI counter-1, FBA Mtb inh, MazEF act, Mtb bLac sens)
O=C1C(=O)c2ccccc2-c2ccccc21	CCHF vOTU inh-1 113.9 | CCHF vOTU inh-2 96.2
Cc1cccc(C(=O)Nc2cccc(C(=O)N/N=C/c3ccc4c(c3)OCO4)c2)c1	none
O=C(OC12CCCN(C1)/C(=C/c1cccc(Cl)c1)C2)c1ccco1 (stereo not given)	none (no result: GDH-TPI counter-1, FBA Mtb inh, MazEF act, Mtb bLac sens)
C[C@H](O)[C@@H]1CN2CCc3c([nH]c4cccc(-c5ccccc5)c34)[C@@H]2C[C@@H]1N(C)C(=O)Nc1ccccc1	none (no result: GDH-TPI counter-1, FBA Mtb inh, MazEF act, Mtb bLac sens)
CN1CCS/C1=C\C=C1/SC(=S)N(CC(=O)O)C1=O	CCHF vOTU inh-1 30 (no result: Mtb bLac sens) | CCHF vOTU inh-2 inactive
CN(CC(=O)NC(=O)NC1CCCCC1)CC(=O)Nc1ccc(OC(F)(F)F)cc1	none
O=C(N/N=C\C=C\c1ccc2c(c1)OCO2)c1ccc(F)cc1	none
O=c1cc(-c2ccc(F)cc2)oc2ccccc12	none
O=C(NCCO)c1cc(-c2cc(C(=O)NCCO)c3ccccc3n2)nc2ccccc12	none
CC(=O)NS(=O)(=O)c1ccc(NC(=O)c2cc(-c3ccc(C)cc3)nc3ccccc23)cc1	none
CC(=O)c1ccc(NC(=O)C2=CC(c3ccco3)=NS(=O)(=O)N2C)cc1	GDH-TPI counter-1 31, CCHF vOTU inh-1 33 | CCHF vOTU inh-2 inactive
CC1(C(=O)Nc2cccc(OC(F)(F)F)c2)Cc2c(-c3cccc(C(F)(F)F)c3)ccnc2O1 (stereo not given)	CCHF vOTU inh-1 40.5 (no result: MazEF act, Mtb bLac sens) | CCHF vOTU inh-2 inactive
COc1ccc(S[C@]2(C(=O)N3CCN(c4ncccn4)CC3)CC(=O)N(c3ccc(C#N)cc3)[C@@H]2c2ccc(OC)cc2)cc1	none (no result: GDH-TPI counter-1, FBA Mtb inh, MazEF act, Mtb bLac sens)
Cc1nnc(N/N=C\c2ccc(-c3cccc(C(=O)O)c3)o2)n1N	CCHF vOTU inh-1 73 | CCHF vOTU inh-2 inactive
N#Cc1c(NC(=O)c2ccc(Br)o2)n(-c2ccccc2)c2nc3ccccc3nc12	FBA Mtb inh 48, CCHF vOTU inh-1 30 | Mtb FBA inh conf 34 | GDH-TPI counter-2 25 | CCHF vOTU inh-2 inactive
C[C@H]1O[C@@H](n2c3ccc(Cl)cc3c3ccc4c5cc(Cl)ccc5[nH]c4c32)[C@H](O)[C@H](O)[C@H]1O	none (no result: GDH-TPI counter-1, FBA Mtb inh, MazEF act, Mtb bLac sens)
CCOC(=O)Cc1cc(-c2ccc(OC)cc2)nc2ccc3ccccc3c12	FBA Mtb inh 35 | Mtb FBA inh conf 110 | GDH-TPI counter-2 89
Cc1nnc(N/N=C/c2ccc([N+](=O)[O-])cc2)n1N	CCHF vOTU inh-1 122 | CCHF vOTU inh-2 inactive
Cc1cccc(-c2cccc3c4c([nH]c23)[C@@H]2C[C@H](N(C)C(=O)NC3CCCCC3)[C@H]([C@H](C)O)CN2CC4)c1	none (no result: GDH-TPI counter-1, FBA Mtb inh, MazEF act, Mtb bLac sens)
CCCC(=O)OC12CCCN(C1)/C(=C/c1cccc(N(C)C)c1)C2 (stereo not given)	none (no result: GDH-TPI counter-1, FBA Mtb inh, MazEF act, Mtb bLac sens)
COC(=O)c1cc(-c2c(C)noc2C)c(=O)n2c1CCC2	none (no result: GDH-TPI counter-1, FBA Mtb inh, MazEF act, Mtb bLac sens)
COC(=O)c1cccc(Cn2ccc3ccc(-c4ccc5ccn(C(=O)c6cccc(OC)c6)c5c4)cc32)c1	none (no result: GDH-TPI counter-1, FBA Mtb inh, MazEF act, Mtb bLac sens)
O=C(Nc1nc(-c2ccccc2)cs1)c1ccccc1NS(=O)(=O)c1ccc(F)cc1	FBA Mtb inh 37, CCHF vOTU inh-1 38 | Mtb FBA inh conf active | GDH-TPI counter-2 active | CCHF vOTU inh-2 inactive
CCc1cc2c(nc1CC)CCCN2S(=O)(=O)c1ccccc1	none (no result: GDH-TPI counter-1, FBA Mtb inh, MazEF act, Mtb bLac sens)
CCN(C(=S)NC(=O)c1ccco1)c1cccc2ccccc12	FBA Mtb inh 29, CCHF vOTU inh-1 46 | Mtb FBA inh conf 92 | GDH-TPI counter-2 73 | CCHF vOTU inh-2 inactive
Nc1ncc(Br)cc1S(=O)(=O)Nc1cc(C(F)(F)F)cc(C(F)(F)F)c1	CCHF vOTU inh-1 32 | CCHF vOTU inh-2 inactive
C=CCN1C(=O)/C(=C\c2ccc(N3CCOCC3)o2)C(=O)NC1=S	none
CCOC(CCNC(=O)c1cc(-c2cccs2)nc2ccccc12)OCC	FBA Mtb inh 95 | Mtb FBA inh conf active | GDH-TPI counter-2 active
O=C(/C=C/c1ccccc1)NCc1ccco1	none
CN1C(=O)c2cc(NS(=O)(=O)c3ccc(F)cc3)ccc2OC[C@H]2O[C@@H](CC(=O)NCC(F)(F)F)CC[C@@H]21	none (no result: GDH-TPI counter-1, FBA Mtb inh, MazEF act, Mtb bLac sens)
N#Cc1nc(Cc2ccccc2)oc1N1CCCC1	none
COCC(=O)N[C@H]1C[C@@H]2O[C@H](CO)CC[C@@H]2O[C@@H]1CCc1ccc(-c2ccccc2)cc1	none (no result: GDH-TPI counter-1, FBA Mtb inh, MazEF act, Mtb bLac sens)
O=C(c1ccc(C#Cc2ccccc2)cc1)N1CCC(O)CC1	none (no result: GDH-TPI counter-1, FBA Mtb inh, MazEF act, Mtb bLac sens)
CC1(Cc2ccccc2OC(F)(F)F)C(=O)Nc2ccc(-c3ccsc3)cc21 (stereo not given)	CCHF vOTU inh-1 35 (no result: MazEF act, Mtb bLac sens) | CCHF vOTU inh-2 inactive
COc1ccc2c(c1)NP(=S)(c1ccccc1)N2C (stereo not given)	FBA Mtb inh 27, CCHF vOTU inh-1 38 (no result: Mtb bLac sens) | Mtb FBA inh conf 67 | GDH-TPI counter-2 55 | CCHF vOTU inh-2 inactive
COC(=O)/C=C1\C(=O)N(c2nc3ccc(OC)cc3s2)C(=S)N1c1ccc(F)cc1	none (no result: GDH-TPI counter-1, FBA Mtb inh, MazEF act, CCHF vOTU inh-1)
COc1ccccc1NS(=O)(=O)c1cccc(-n2c(O)c(C=Nc3ccccc3C(=O)O)c3ccccc3c2=O)c1	CCHF vOTU inh-1 38.2 | CCHF vOTU inh-2 37.5
O=C1N=C(c2ccccc2)C(c2ccccc2)N1 (stereo not given)	FBA Mtb inh 91 | Mtb FBA inh conf inactive | GDH-TPI counter-2 inactive
CC1(C)Cc2c(c(-c3ccco3)[nH]c(=O)c2C#N)CS1	FBA Mtb inh 30, CCHF vOTU inh-1 32 | Mtb FBA inh conf inactive | GDH-TPI counter-2 17 | CCHF vOTU inh-2 inactive
